The values that follow come from PubChem BioAssay AID504339 (National Center for Advancing Translational Sciences (NCATS), 2011).

SMILES strings stand for the structures. Screen size: about 390,000 compounds; about 17,000 (4.4%) were called active. Where a call stands in place of a potency, no number is given. About 8% were inconclusive and are not listed. The call rests on the fitted dose curve; in most records, active means well fitted inhibition curve with a large enough effect; inconclusive means small, poorly fitted or top-dose-only effect; inactive means no such curve, though single readings can be large or run the other way. The sample as a whole holds a higher share of actives than the screen did.
Potency means the concentration at half of the fitted maximal effect.

The target in the assay is Lysine-specific demethylase 4A (Homo sapiens) (UniProt O75164). The assay is described as follows: qHTS Assay for Inhibitors of JMJD2A-Tudor Domain. Further: nearly all actives have a fitted effect of over 50% in size. The conditions noted are these: AlphaScreen JMJD2A-Tudor / H3K4me3 peptide binding; series mostly up to 114 µM. (qHTS replaces the single test concentration by a dilution series.)
Chain of Lysine-specific demethylase 4A (Homo sapiens) (O75164 whole entry, looked up, the tested form may be a part): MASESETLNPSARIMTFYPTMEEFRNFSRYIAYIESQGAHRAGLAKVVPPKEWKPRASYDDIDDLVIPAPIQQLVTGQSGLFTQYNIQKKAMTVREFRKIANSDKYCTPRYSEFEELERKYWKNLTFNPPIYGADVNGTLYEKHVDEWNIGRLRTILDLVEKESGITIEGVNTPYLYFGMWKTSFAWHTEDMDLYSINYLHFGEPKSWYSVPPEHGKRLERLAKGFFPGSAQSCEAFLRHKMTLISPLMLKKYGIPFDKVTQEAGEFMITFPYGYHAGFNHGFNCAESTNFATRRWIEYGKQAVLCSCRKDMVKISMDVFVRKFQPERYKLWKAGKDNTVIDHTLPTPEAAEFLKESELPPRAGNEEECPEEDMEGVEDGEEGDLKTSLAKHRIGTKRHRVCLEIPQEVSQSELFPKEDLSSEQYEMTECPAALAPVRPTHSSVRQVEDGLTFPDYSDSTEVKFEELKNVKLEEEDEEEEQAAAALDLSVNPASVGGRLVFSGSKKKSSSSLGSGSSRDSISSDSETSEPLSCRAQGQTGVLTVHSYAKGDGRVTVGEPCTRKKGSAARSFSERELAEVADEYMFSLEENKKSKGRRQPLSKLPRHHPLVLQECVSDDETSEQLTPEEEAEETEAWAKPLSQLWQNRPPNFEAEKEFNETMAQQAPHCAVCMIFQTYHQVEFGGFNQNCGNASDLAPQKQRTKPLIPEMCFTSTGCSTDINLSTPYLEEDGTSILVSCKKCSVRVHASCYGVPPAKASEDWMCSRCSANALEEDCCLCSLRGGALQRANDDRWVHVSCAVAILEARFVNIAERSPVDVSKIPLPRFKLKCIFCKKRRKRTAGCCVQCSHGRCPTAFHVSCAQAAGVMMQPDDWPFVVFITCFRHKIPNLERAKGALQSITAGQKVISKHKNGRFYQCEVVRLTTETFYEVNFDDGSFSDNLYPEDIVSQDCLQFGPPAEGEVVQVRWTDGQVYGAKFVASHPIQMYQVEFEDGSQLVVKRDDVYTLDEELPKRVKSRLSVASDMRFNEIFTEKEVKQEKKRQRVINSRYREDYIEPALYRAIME
Regarding `CCOC(=O)c1cnc2c(C)cc(C)cc2c1Nc1ccc(N2CCOCC2)cc1`, the Potency was 35.5 µM (active). With `Cc1ccc(C(C)C)cc1OCC(=O)Nc1ccccc1N1CCCC1`, the Potency result is “inactive”.

For the compound `O=C(NCCCN1CCOCC1)c1cc(-c2ccccc2F)no1`, the Potency entry is “inactive”. On to `Cc1ccc2c(c1)c1c(c(=O)n(-c3ccccc3)c(=O)n1CC(=O)c1ccc(Cl)cc1)n2C`, for which the Potency entry was “inactive”. To `CSc1nc(C)cc(SC(C(C)=O)C(=O)Nc2ccccc2)n1` (stereo not drawn) belongs 56.2 µM (active); to `CNc1ccc(-c2nc(-c3ccccc3C)no2)cc1[N+](=O)[O-]`, “inactive”. With `O=C(CSc1nnc(-c2ccncc2)n1-c1ccccc1)Nc1ccc(Cl)c(Cl)c1`, the Potency entry was “inactive”. To `COc1ccc(CNC(=O)CSc2n[nH]c(-c3ccc(F)cc3)n2)cc1` belongs “inactive”; to `CCNC(=O)CC1C(=O)N(c2ccc(F)cc2)C(=O)N1Cc1ccc(C)cc1` (stereo not drawn), “inactive”.

On to `O=C(NCC(c1ccco1)S(=O)(=O)c1cccs1)c1ccc(F)cc1` (stereo not drawn), for which the Potency result is “inactive”. With `O=C(Nc1nonc1-c1ccc(Cl)cc1)c1ccco1`, the Potency entry was “inactive”.

For the compound `COCC(C)N=CC1=C(O)CC(C)(C)CC1=O` (stereo not drawn), the Potency result is “inactive”. With `Fc1ccccc1Oc1ncnc2c1oc1ccccc12` the entry was “inactive”. To `O=C(CSc1nc(=O)n(Cc2cccnc2)c2c1CCC2)Nc1ccc(F)cc1F` belongs “inactive”. Regarding `CCOC(=O)CSc1nnc(CNC(=O)c2cccs2)n1-c1cc(OC)ccc1OC`, the Potency result was “inactive”. As for `COc1ccc(NC(=O)NC(C)c2c(-n3cccc3)sc(C)c2C)cc1OC` (stereo not drawn), the Potency is 50.1 µM (active). Regarding `Cc1c(NC(=O)Nc2ccc(F)c(Cl)c2)c(=O)n(-c2ccccc2)n1C`, the Potency result was “inactive”. Consider `O=c1[nH]n2c(=O)c3c([nH]c2c1N=Nc1ccccc1)CCC3`, for which the Potency is 50.1 µM (active). Take `O=C(NCCc1ccccc1)c1cnc2sc(N3CCCC3)nn2c1=O`: the Potency entry is “inactive”.

Consider `O=C(NC1CC(=O)N(c2ccc(Cl)cc2)C1)C1CCCC1` (stereo not drawn), for which the Potency result was “inactive”. Turning to `CC1CN(C(=O)N2CCC(C(=O)NCc3cccs3)CC2)c2ccccc2O1` (stereo not drawn), the Potency result was “inactive”. To `CCOc1ccc(NC(=O)Nc2cc(C)on2)cc1` belongs “inactive”. As to `COc1ccc(S(=O)(=O)NCc2cccn2Cc2cccc(C)c2)cc1`, the Potency result was “inactive”. In the case of `CCCCC(CC)CNCc1cccn1CCN1CCOCC1` (stereo not drawn), the Potency is 28.2 µM (active). With `O=C(CCS(=O)(=O)c1ccccc1)N(Cc1cccnc1)c1nc2c(F)cccc2s1` the entry was “inactive”; with `Cc1c(CC(=O)N2CCN(C(=O)C3COc4ccccc4O3)CC2)c(=O)oc2c(O)c(O)ccc12` (stereo not drawn), 2.82 µM (active).

In the case of `COc1ccccc1-n1cnc2cc(NS(=O)(=O)c3ccccc3)ccc21`, the Potency entry was “inactive”.

In the case of `C=CCc1ccccc1OCC(O)CN1CCN(CCO)CC1` (stereo not drawn), the Potency result was “inactive”.
